Pf growth 48h: P. falciparum growth inhibition at 48 hours (one generation); 310,000 compounds, 5.9% hits; P. falciparum luciferase growth in erythrocytes, 48 h; AID 504832; Potency, µM (highest dose often 28.7 µM), for inactives: at the top dose activity change, negative = inhibition, actives largely listed as inhibitors; also: potency is read from the fitted curve at half-maximal effect; % is scaled to controls: 0 for no effect and ±100 for the full control effect
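Cell-based growth assay: transgenic P. falciparum expressing firefly luciferase, cultured in red cells within RPMI 1640 containing 0.5% w/v Albumax, 24 mM bicarbonate and gentamycin. A drop in luciferase activity indicates inhibition.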
Shiga toxin inh: Shiga toxin inhibition | Vero cells, Shiga toxin protein synthesis inhibition reporter | inhibition, % at 38.7 µM | 290,000 compounds, 9.2% hits | AID 2315; in the data active = inhibition mostly above about 28%, no sharp cut-off; inactive = mostly below about 43%; also: 0% is about no effect
Cycloheximide cs: counter-screen for Shiga toxin inhibitors: cycloheximide protein synthesis inhibition. cell reporter, cycloheximide protein synthesis inhibition counterscreen. max response, %. 300,000 compounds, 12% hits; in the data active = max response mostly above about 13%, no sharp cut-off; inactive = mostly below about 14%; also: read at 38.3 µM for the half of the compounds with a filed dose; 0% is about no effect
Pf growth 96h: P. falciparum growth inhibition at 96 hour, primary screen for plastid delayed-death inhibitors. Potency, µM (top dose mostly 28.7 µM), without a hit: at the highest dose activity change, negative = inhibition, actives largely listed as inhibitors. P. falciparum luciferase reporter growth, 96 h. 320,000 compounds, 6.9% hits; also: potency is read from the fitted curve at half-maximal effect; % is scaled to controls: 0 for no effect and ±100 for the full control effect
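Parasite growth measured via integrated firefly luciferase reporter in P. falciparum. Infected erythrocytes at 2% hematocrit, 0.05% parasitemia final were treated 96 hours at 37 C under 5% CO2, and luminescence was read.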
NS1 inh: influenza NS1 inhibition; Potency, µM (highest dose often 46.1 µM), without a hit: at the highest dose activity, positive = more growth; 270,000 compounds, 0.4% hits; calls by dose curve; also: potency is read from the fitted curve at half-maximal effect; actives are rising curves; nearly all actives have a fitted effect of over 50% in size
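In this qHTS, NS1 from influenza A is expressed in budding yeast, where it slows growth. Cells are switched from glucose to 2% galactose medium (pH 6.0, -URA), treated with compound, and growth recovery is read at OD600.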
Sm TGR inh: S. mansoni TGR enzyme inhibition | Q962Y6 | purified TGR, DTNB reduction, TNB absorbance 405 nm | Potency, µM (doses to about 114 µM), for the others: at the top dose activity change, negative = inhibition, hits mostly inhibitors | 360,000 compounds, 3% hits | AID 485364; also: potency is read from the fitted curve at half-maximal effect; % is scaled to controls: 0 for no effect and ±100 for the full control effect; nearly all actives have a fitted effect of over 60% in size
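TGR 20 nM + NADPH 100 uM (dispensed conc.), cpd preinc 15 min RT; start with NADPH (500 uM addition) then DTNB (15 mM addition). Kinetic TNB absorbance, 405 nm filter. Four-parameter Hill fit across titration.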
Starred values were filed as active, the others as inactive; i = inactive; ? = inconclusive; · = no result given; [ ] = remark or other dose. Most compounds without a hit are left out; they make up all but 21% or so of the library. Unless noted, calls follow the shape of the dose curve; as a rule, active = well fitted curve in the direction sought with a large enough effect; inconclusive = small, poorly fitted or top-dose-only effect, or another doubt; inactive = no such curve, though single readings can be large; an effect the other way counts as inactive or inconclusive.

SMILES | Pf growth 48h | Shiga toxin inh | Cycloheximide cs | Pf growth 96h | NS1 inh | Sm TGR inh
C=CCn1cc(C(=O)N2CCN(c3ccccc3)CC2)c(=O)c2cc(S(=O)(=O)N3CCCC3)ccc21 | ? | -13 | -8 | 29% | 1% | -4%
CCc1ccc(/C=C2/SC(=S)N(CCC(=O)NCCCN3CCOCC3)C2=O)cc1 | ? | 91* | 48* | ? | 20% | 7%
O=C(O)Cc1cccnc1 | · | · | · | · | -1% | ·
CCOC(=O)c1ccc(N2CCN(c3cccc(Cl)c3)CC2)c(NC(=O)Nc2ccc(OC)cc2OC)c1 | · | · | · | · | · | 3%
COc1cc(=O)[nH]c(SCC(=O)Nc2nc3c(s2)CCCC3)n1 | -1% | -3 | 1 | 3% | 2% | -3%
CCC(=O)N1c2ccc(S(=O)(=O)CCC(=O)NCc3cccc(OC)c3)cc2CC1C (stereo unspecified) | · | · | · | · | · | -2%
COc1ccccc1CCNC(=O)C1(c2cccs2)CCOCC1 | · | · | · | · | · | -5%
O=C1c2ccccc2C(=O)N1Cc1ccccn1 | 27%[5.75 µM] | -1 | -1 | 10% | · | 8%
COc1ccc2nc3c(cc2c1)Cn1c-3nc2ccccc2c1=O | · | 27 | 15 | · | · | ·
CCOC(=O)NC(=O)CSc1nc2ccc(OCC)cc2[nH]1 | 19% | -9 | -3 | 10% | 0% | -15%
CSc1ccc(CCNC(=O)c2cc(C)nc3c2c(C)nn3-c2ccccc2)cc1 | · | · | · | · | · | -4%
O=C(CSc1n[nH]c(=O)n1-c1cccnc1)Nc1ccccc1 | -4% | 33 | -2 | 29% | 10% | 0%
O=[N+]([O-])c1ccc(Sc2n[nH]c(-c3ccccc3)n2)nc1 | 31% | 44 | 41* | 31% | -62% | 1%
CCCCc1nnc(NC(=O)C(C)Sc2nc(N)cc(=O)[nH]2)s1 (stereo unspecified) | · | -10 | -5 | 12% | 2% | 0%
COc1ccc(C2(CNC(=O)/C=C\c3ccco3)CCCC2)cc1OC | 12µM* | 13 | 11 | ? | 2% | 3.2µM*
CN(Cc1cccs1)C(=O)CCc1c[nH]c2ccccc12 | 7% | 60 | 16* | 30% | · | -1%
N#Cc1ccc(C[C@H](C(=O)O)N2C(=O)c3ccc(C(=O)O)cc3C2=O)cc1 | 6% | -3 | -6 | 2% | · | 6%
CC(=O)Nc1ccc(S(=O)(=O)NCCC(=O)OCc2csc(CC(=O)Nc3ccccc3C)n2)cc1 | 12µM* | · | · | ? | · | 0%
CN(C)CCCNC(=O)C(=O)NCC1CCCO1 (stereo unspecified) | -24% | 12 | -3 | 32% | · | -1%
O=c1[nH]c(=O)n(-c2cccc(F)c2)c(O)c1/C=C1\C=Nc2ccccc21 | 10% | -6 | -3 | 7% | 1% | 35µM*
CCCc1cc(NCCCN(C)C)n2c(nc3ccccc32)c1C#N | ? | -4 | -4 | -24% | -1% | 40µM*
COc1ccc(Nc2nc(NCc3ccco3)nc(N/N=C/c3ccccc3)n2)cc1 | 1.9µM* | 10 | 12 | 128% | 23% | -2%
CCOC(=O)c1c(S(=O)(=O)Nc2ccccn2)c(C)n(C)c1C | 4% | -11 | -1 | ? | 4% | -10%
COc1ccc(C(=O)Nc2ccc3c4c(cccc24)CC3)cc1 | 10% | 73 | 32* | 61% | 1% | 10%
CCNC(=O)NC(=O)C(C)Sc1nnc(COc2ccccc2Cl)o1 (stereo unspecified) | · | 28 | 15* | ? | -131% | -9%
SMILES | Pf growth 48h | Shiga toxin inh | Cycloheximide cs | Pf growth 96h | NS1 inh | Sm TGR inh
Cc1ccc(NC(=O)COC(=O)/C=C/c2cccs2)cc1 | 17% | -7 | -1 | 10% | 8% | -8%
CCCNC(=O)CCc1nnc2ccc(N3CCN(c4cccc(OC)c4)CC3)nn12 | · | · | · | · | · | 0%
CC1(C)CC(=O)c2cc(OCC(=O)N3CCOCC3)ccc2O1 | -12% | -13 | -1 | -14% | 0% | 0%
COc1ccc(-c2ccc(-c3cc(=O)oc4cc(OC)c(OC)c(OC)c34)cc2)cc1F | · | 79* | 30* | · | · | ·
Cc1cccnc1NC(=O)Cn1nc(C)c([N+](=O)[O-])c1C | · | 29 | -3 | 1% | 4% | -1%
CCN(CC)CC#CCOC(=O)C(O)(c1ccccc1)C1CCCCC1 (stereo unspecified) | ? | -9 | -6 | ? | 1% | -31%
CCOC(=O)c1c(C)[nH]c(C2=NNC(=Nc3ccc(OCC)cc3)SC2)c1C | ? | 4 | 13* | 15µM* | 8% | -16%
CC1=C(/C=C/c2ccccc2)CCN(C)C1 | ? | 47 | 33* | ? | 16% | -30%
Cc1ccc2oc(=O)c(/C=C(\O)CC(C)C)nc2c1 | ? | 4 | -2 | ? | 15% | -23%
CC(C)(C)C(=O)n1nc(-c2ccccc2)oc1=O | -2% | 12 | -1 | 18% | 4% | 32µM*
COc1cccc(CN2CC(C(=O)NCCN3CCOCC3)CCC2=O)c1 (stereo unspecified) | 4% | 3 | 2 | 15µM* | 0% | 0%
CCN1CCN(C(=O)C(=O)c2cn(CC(=O)N3CCCCCC3)c3ccccc23)CC1 | ? | -8 | -1 | ? | 9% | ?
Cc1ccc2[nH]c3c(NCCCN4CCCC4=O)ncnc3c2c1 | ? | 71* | 31* | ? | -6% | 1%
CC(C)(C)c1ccc(C(=O)c2c[nH]c(C(=O)O)c2)cc1 | 208% | 36 | 29* | 323% | · | -9%
O=C1CN(C(=O)COc2ccc([N+](=O)[O-])cc2Cl)c2ccccc2N1 | 2.9µM* | · | · | 10µM* | · | -11%
CCOc1ccc(Cc2nccc3cc(OCC)c(OCC)cc23)cc1OCC | ? | · | · | 4.1µM* | · | ·
CC(C)C(=O)OC1CCS(=O)(=O)c2sccc21 (stereo unspecified) | -10% | -5 | -3 | 8% | 2% | 31%
CCOCCCn1c(=NC(=O)c2cccs2)c(C#N)cc2c(=O)n3ccccc3nc21 | 4.7µM* | 12 | 1 | 10µM* | 2% | -13%
O=C(CSC1CN(C(c2ccccc2)c2ccccc2)C1)N/N=C/c1ccccc1 | ? | -8 | 1 | ? | -11% | 2%
Cc1sc2nc(CSc3ccc([N+](=O)[O-])cc3)[nH]c(=O)c2c1C | 22% | 16 | -2 | 47% | 11% | -7%
O=C(O)c1cccc(NC2=Nc3cccc4cccc2c34)c1 | i | 38* | 6.7* | i | -3% | -1%
COCCN(C(=O)CCl)C(C(=O)NC1CCCCC1)c1ccccc1C (stereo unspecified) | 10µM* | 2 | 2 | 8.3µM* | -1% | 3.5µM*
O=[N+]([O-])c1ccc(C(O)CN2CCN(C/C=C/c3ccccc3)CC2)cc1 (stereo unspecified) | 7.4µM* | -2 | -1 | 4.1µM* | -3% | ?
Cc1ccc(-c2nc3ccccc3[nH]2)cc1NC(=O)c1ccco1 | 17% | 53 | 22* | ? | -138% | -2%
O=[As](O)(O)c1ccc(N=Nc2ccc([As](=O)(O)O)cc2)cc1 | · | · | · | · | 0% | ·
CNS(=O)(=O)c1cccc(C(=O)NCC2(N3CCCCC3)CCCCC2)c1 | 9% | 30 | -2 | 40% | 2% | 4%
C/C(CC(=O)Nc1ccc(N(C)C)cc1)=N\NC(=O)c1ccncc1 | -1% | 28 | 17 | 7% | -10% | ?
O=C(COc1ccc(Br)cc1Cl)NC(=S)N1CCc2ccccc21 | 40% | 50* | 35* | ? | 8% | 6%

Source: PubChem BioAssay
